This is an account of results in PubChem BioAssay (Tox21).

Several values for one entry are separate records, joined by “and”; a condition that tells them apart may be missing. Equal entries are not always repeated. Records with an inconclusive call do not appear. A number with no mark means an inactive call. Activity calls are given as the source filed them. The call rests on the fitted dose curve; in most records, active means well fitted curve in the direction sought with a large enough effect in the repeat runs; inconclusive means weak or mixed curves; inactive means no such curve, though single readings can be large; an effect the other way counts as inactive or inconclusive.
On the % scale 0 is the no-effect control and ±100 the full control effect; potency means the concentration at half of the fitted maximal effect.

The nature of the first test: qHTS RealTime-Glo MT Cell Viability Assay in HepG2 cells - 8 hour (AID 1224873). Further: nearly all actives have a fitted effect of over 55% in size. The note with it: RealTime-Glo luminescence; series mostly up to 76.8 µM. The essentials:
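Real-time viability: cells seeded at 600 per well together with NanoLuc and cell-permeant prosubstrate, compounds added after 5 h incubation. Luminescence tracked at 0, 8, 16, 24, 32 and 40 h of exposure.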
For orientation: Quantitative high-throughput screening tests each substance at several concentrations.
Consider `C=CC(C)(CCC=C(C)C)OC(=O)/C=C/c1ccccc1` (stereo not drawn), for which the Potency result was “inactive”.
Turning to `COc1nccnc1CC(C)C`, the Potency entry was “inactive”.
On the same count and under the same terms, to `CCCCC(CC)COC(=O)c1ccc(O)cc1` (stereo not drawn) belongs “inactive”; to `Cc1c(C(=O)O)cccc1[N+](=O)[O-]`, “inactive”; to `Clc1ccccc1CN1CCc2sccc2C1`, “inactive”.
For the compound `Clc1ccc(C(c2ccccc2Cl)C(Cl)Cl)cc1` (stereo not drawn), the Potency result is “inactive”.
Same read-out and setting: the value for `CCC(C)c1ccccc1` (stereo not drawn) was “inactive”; that for `CCCCCCCOC(=O)c1ccccc1C(=O)OCCCCCCC` was “inactive”.
Still for that read-out and setting: the value for `COCC(=O)O[C@]1(CCN(C)CCCc2nc3ccccc3[nH]2)CCc2cc(F)ccc2[C@@H]1C(C)C` was 21.3 µM (active).
With `O[C@@H](c1cc(C(F)(F)F)nc2c(C(F)(F)F)cccc12)[C@H]1CCCCN1`, the Potency was 23.9 µM (active).
Turning to `CC(C)=C1CC[C@@H](C)CC1=O`, the Potency result is “inactive”.
As to `SCCCCCCCCS`, the Potency entry was “inactive”.

The nature of a further test: qHTS RealTime-Glo MT Cell Viability Assay in HEK293 cells - 40 hour (AID 1224874). Further: nearly all actives have a fitted effect of over 50% in size. The settings on record: RealTime-Glo luminescence; max response: hits give low values. The essentials:
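HEK293 cells mixed with RealTime-Glo reagents (NanoLuc plus cell-permeant prosubstrate) at 600 cells/well, preincubated 5 h at 37 C/5% CO2, then given 23 nL compound in DMSO. Nonlytic luminescence from viable cells was read at 0, 8, 16, 24, 32 and 40 h.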
Take `CCC(=O)CC(C)CC` (stereo not drawn): the max response is 3.72%.
Consider `C=C/C=C/C=C/CCCCC`, for which the max response is -0.0339%.
Consider `Oc1c(Br)cc(Br)c2cccnc12`, for which the Potency is 19 µM (active).
As to `CCCCCCCC/C=C\CCCCCCCC(=O)NCc1ccc(O)c(OC)c1`, the Potency is 4.25 µM (active).
For the compound `CCCOc1sc(C(=O)N2CCC(c3cc(CN)ccc3F)CC2)c(C)c1Br`, the Potency was 31.8 µM (active).
Consider `O=S(O)O`, for which the max response was 7.9%.
Regarding `NCCCCCCNCCCCCCN`, the max response is -6.12%.
Still for that read-out and setting: to `C=CC/C=C/C/C=C/C/C=C/C` belongs 0%; to `C=CCCCCCCC=C`, 0.211%; to `CCCCN(C)C`, 1.09%.
For `CC(NCCC(c1ccccc1)c1ccccc1)c1ccccc1` (stereo not drawn), the Potency was 16.9 µM (active).
With `CCCCCCCCCCCCCCCC`, the max response was 15.7%.
Turning to `CCc1cccc(CC)c1NC(=O)C(=O)O`, the max response was 9.15%.
Regarding `O=C1OC(OC(=O)c2cccnc2Nc2cccc(C(F)(F)F)c2)c2ccccc21` (stereo not drawn), the max response was -1.07%.
Take `CN1[C@@H]2CC[C@H]1CC(OC(=O)C(CO)c1ccccc1)C2` (stereo partly drawn): the max response was -0.934% and 16.5%.
With `CC(COC(=O)c1ccccc1)OC(=O)c1ccccc1` (stereo not drawn), the max response was -5.23%.
The same measure, in the same setting: to `CCOC(=O)CN` belongs -0.943%; to `COC(=O)CC(C)CCC=C(C)C` (stereo not drawn), 7.75%.
With `CCCCCCCC(=O)OCC`, the max response is -3.83%.
Turning to `CCOC(/C=C(\C)CCC=C(C)C)OCC`, the max response was 9.38%.
Regarding `CCC1CCCCC1`, the max response is -1.07%.
For the compound `CCCCCCCCCCCCCCNCCO`, the Potency was 12 µM (active).
As for `O=C1c2c(O)ccc(O)c2C(=O)c2c(NCCNCCO)ccc(NCCNCCO)c21`, the Potency is 0.019 µM (active).
As for `Cc1c(-c2ccc(O)cc2)n(Cc2ccc(OCCN3CCCCCC3)cc2)c2ccc(O)cc12`, the Potency is 3.38 µM (active).
Take `C=CC(C)(CCC=C(C)C)OC(=O)/C=C/c1ccccc1` (stereo not drawn): the max response was -2.78%.
Turning to `COc1nccnc1CC(C)C`, the max response was 10.2%.
For the compound `CCCCC(CC)COC(=O)c1ccc(O)cc1` (stereo not drawn), the Potency was 48.8 µM (active).
Turning to `Cc1c(C(=O)O)cccc1[N+](=O)[O-]`, the max response was -5.1%.
Consider `Clc1ccccc1CN1CCc2sccc2C1`, for which the max response is -22.8%.
Consider `Clc1ccc(C(c2ccccc2Cl)C(Cl)Cl)cc1` (stereo not drawn), for which the max response was -26.4%.
As for `CCC(C)c1ccccc1` (stereo not drawn), the max response is 6.63%.
On to `CCCCCCCOC(=O)c1ccccc1C(=O)OCCCCCCC`, for which the max response was -16.7%.
With `COCC(=O)O[C@]1(CCN(C)CCCc2nc3ccccc3[nH]2)CCc2cc(F)ccc2[C@@H]1C(C)C`, the Potency was 6.74 µM (active).
Regarding `O[C@@H](c1cc(C(F)(F)F)nc2c(C(F)(F)F)cccc12)[C@H]1CCCCN1`, the Potency was 8.49 µM (active).
In the case of `CC(C)=C1CC[C@@H](C)CC1=O`, the max response was 0.14%.
On to `SCCCCCCCCS`, for which the max response was 9.16%.
